# Results from the OligoGym collection.
# Assays:
# Test in all cases: pooled miR-30 sensor sort-seq; sequence = guide strand
# Details in all cases: shRNA
# CEP55 = molecular target: CEP55
# CEP110 = molecular target: CEP110
# CENPE = molecular target: CENPE
# CHCHD8 = molecular target: CHCHD8
# CHI3L1 = molecular target: CHI3L1
# CHEK1 = molecular target: CHEK1
# CLDN16 = molecular target: CLDN16
# CNOT1 = molecular target: CNOT1
# COL4A3BP = molecular target: COL4A3BP
# COPS7A = molecular target: COPS7A
# CRB1 = molecular target: CRB1
# CREB5 = molecular target: CREB5
# CPNE5 = molecular target: CPNE5
# CRB3 = molecular target: CRB3
# CRTAM = molecular target: CRTAM
# CSGALNACT1 = molecular target: CSGALNACT1
# CSH1 = molecular target: CSH1
# CTSB = molecular target: CTSB
# CTNNBL1 = molecular target: CTNNBL1
# CTSH = molecular target: CTSH
# Further: reference of the scale not given here.
sequence,measurement,setting,value
TTAACAATTTTAGCTAAGCAGA,sensor-assay potency score (higher = more potent),CEP55,-1.37
TTGTAGTCTACCACTCAACTGC,sensor-assay potency score (higher = more potent),CEP110,0.0361
TTATGTTTAGACATCTGCCTTA,sensor-assay potency score (higher = more potent),CEP110,0.679
TAGTAGTCTCAGTAGACGCTGC,sensor-assay potency score (higher = more potent),CEP55,-0.26
TTTATTTTTGTAACATAGCTTA,sensor-assay potency score (higher = more potent),CENPE,-0.197
TCATGCAATCCTTGAACGCCTG,sensor-assay potency score (higher = more potent),CHCHD8,-0.766
TATCTTGGCAATGTCATAGCTG,sensor-assay potency score (higher = more potent),CHI3L1,0.682
ATAATTAGTATGGTCACTGTGT,sensor-assay potency score (higher = more potent),CHI3L1,-0.0223
TTTGTCTCTCCGTCCAGGGTAG,sensor-assay potency score (higher = more potent),CHI3L1,-0.776
TTGCTTTTGACGCTTTCCTGGT,sensor-assay potency score (higher = more potent),CHI3L1,-0.698
TTTATTGATACAGATCTCTTTC,sensor-assay potency score (higher = more potent),CHEK1,0.115
TGTCTCTTGAACTCCAATCCAT,sensor-assay potency score (higher = more potent),CHEK1,-0.483
TTGTATGCAGAGCAGCACTGGA,sensor-assay potency score (higher = more potent),CHI3L1,-1.21
TTCTGGTTTAATATCCCTGTGA,sensor-assay potency score (higher = more potent),CHEK1,-0.58
TTGTCTGCATCCAATTTGGTAA,sensor-assay potency score (higher = more potent),CHEK1,-1.02
TTTTCTTCACTAGAAGCACTGT,sensor-assay potency score (higher = more potent),CHEK1,0.254
TAGTCAGTGTTGCTGAATCTGT,sensor-assay potency score (higher = more potent),CHI3L1,-1.28
TTCAGGAACTACTATTTGCAGT,sensor-assay potency score (higher = more potent),CHEK1,-0.581
TTTGTTGTACCATCTATCTTTT,sensor-assay potency score (higher = more potent),CHEK1,-0.765
AAATCGTAGGTCATGATGCTAA,sensor-assay potency score (higher = more potent),CHI3L1,-0.871
TAGCAGCACTATATTCACCAGG,sensor-assay potency score (higher = more potent),CHEK1,-0.884
TTAATCTTCAGGAAGTGTCTCT,sensor-assay potency score (higher = more potent),CHEK1,0.552
TTCAGGTACTGCACCTTGCTTT,sensor-assay potency score (higher = more potent),CHI3L1,-0.412
TTCATTTCCTTGATTAGGGTGG,sensor-assay potency score (higher = more potent),CHI3L1,0.13
TGAATCTGTCAGGACTTGCATC,sensor-assay potency score (higher = more potent),CHI3L1,-0.763
ATCTTGGCAATGTCATAGCTGC,sensor-assay potency score (higher = more potent),CHI3L1,-1.04
TATATTGGCAAAGCTGTAGATG,sensor-assay potency score (higher = more potent),CHI3L1,-1.02
TAAAGAATCGTGTCATTCTTTT,sensor-assay potency score (higher = more potent),CHEK1,-0.659
TTTGACGCTTTCCTGGTCGTCG,sensor-assay potency score (higher = more potent),CHI3L1,-0.339
TTGTTGATATAGTAACCTGATT,sensor-assay potency score (higher = more potent),CHEK1,-1.22
TTTTCTGGTTTAATATCCCTGT,sensor-assay potency score (higher = more potent),CHEK1,0.0757
TCTGTCAGGACTTGCATCCTCC,sensor-assay potency score (higher = more potent),CHI3L1,-0.579
TTGAGTGTGTTGAGCATGCCGT,sensor-assay potency score (higher = more potent),CHI3L1,-0.388
TTTTCTTCCATTGATAGCCCAA,sensor-assay potency score (higher = more potent),CHEK1,-0.419
TTGGCAATGTCATAGCTGCTGT,sensor-assay potency score (higher = more potent),CHI3L1,-0.359
TAACTGACTATTCAAAAGCATA,sensor-assay potency score (higher = more potent),CHEK1,-1.68
TTGCATCCTCCTGACCTCGGAA,sensor-assay potency score (higher = more potent),CHI3L1,-0.718
TAGCAGACCAGTTTGTATGCAG,sensor-assay potency score (higher = more potent),CHI3L1,0.269
TAGAGCGTCACATCATTCCACT,sensor-assay potency score (higher = more potent),CHI3L1,-0.926
TTTCCTGGTCGTCGTATCCTAC,sensor-assay potency score (higher = more potent),CHI3L1,-0.76
TTTGGTAAAGAATCGTGTCATT,sensor-assay potency score (higher = more potent),CHEK1,-0.878
TTCCTTTATAAATTCGGCCTTC,sensor-assay potency score (higher = more potent),CHI3L1,-0.526
TTCCACAGGACCAAACATCAAC,sensor-assay potency score (higher = more potent),CHEK1,-1.04
TATCCCATAAGGAAAGACCTGT,sensor-assay potency score (higher = more potent),CHEK1,-0.371
TTCTTCACTAGAAGCACTGTTT,sensor-assay potency score (higher = more potent),CHEK1,0.0317
TTGGAAAATCTTTGAGACCCAA,sensor-assay potency score (higher = more potent),CHI3L1,-0.569
TTTGTATGCAGAGCAGCACTGG,sensor-assay potency score (higher = more potent),CHI3L1,-1.09
TTGAGCATGCCGTAGAGCGTCA,sensor-assay potency score (higher = more potent),CHI3L1,-0.951
TACACATCAACAGCATACCACA,sensor-assay potency score (higher = more potent),CLDN16,-1.23
TATTCTTCAAACAAGTTCCTTA,sensor-assay potency score (higher = more potent),CNOT1,0.402
TTTTGTGTCATATTTGACTGTG,sensor-assay potency score (higher = more potent),CNOT1,0.162
TATCTTGTCTGTCAAGAGCAGC,sensor-assay potency score (higher = more potent),COL4A3BP,-1.23
TTCTAGGATGAACATGTCCAGT,sensor-assay potency score (higher = more potent),COPS7A,-1.29
TTCATTGACGTCTTCTTCGCAG,sensor-assay potency score (higher = more potent),CRB1,0.387
TACACTTCTACAAGAAAGCTGT,sensor-assay potency score (higher = more potent),CREB5,0.523
TATGTGTTAACAACAACTGTTT,sensor-assay potency score (higher = more potent),CREB5,-0.672
TTGGCTTTCACACCAATCCTTT,sensor-assay potency score (higher = more potent),CRB1,-1.07
TTGTCGATGACTTCGGTGCGCC,sensor-assay potency score (higher = more potent),CPNE5,-0.869
TTAGATATCCTTGTGATTCTTT,sensor-assay potency score (higher = more potent),CREB5,0.29
TTACTTGTAAGTTTATTGCTGC,sensor-assay potency score (higher = more potent),CREB5,0.486
TTGTCCAGGAGGTTCCTGCAGG,sensor-assay potency score (higher = more potent),CPNE5,-0.916
TTTAATGACAAACTCAACTTAC,sensor-assay potency score (higher = more potent),CREB5,-0.383
TTGAACAATGTAATCTGTGTAG,sensor-assay potency score (higher = more potent),CREB5,-0.458
TTGCAGAAGTGGTCTGTATTTG,sensor-assay potency score (higher = more potent),CRB3,-1.49
TGGGAGAACTGCTCCTCGCTAC,sensor-assay potency score (higher = more potent),CRB3,-1.03
TTCTTGTCCAGCTTGTTGGCAC,sensor-assay potency score (higher = more potent),CPNE5,-0.22
TTGAACTGAGCTATTTTTCTGG,sensor-assay potency score (higher = more potent),CREB5,0.269
TCCGTCTGCCGCTTCTCCCGAA,sensor-assay potency score (higher = more potent),CRB3,-1.23
TTGAAGAACATTCATTGACGTC,sensor-assay potency score (higher = more potent),CRB1,-0.696
TTTGAAGTACCTTCTTCCCTGC,sensor-assay potency score (higher = more potent),CRB3,0.11
AAGACCACGATGATAGCAGTGA,sensor-assay potency score (higher = more potent),CRB3,-0.0143
ATAAATATCTGTATTATCCTTC,sensor-assay potency score (higher = more potent),CRB1,0.756
TAGTGCTGGATGATCTCTCCGA,sensor-assay potency score (higher = more potent),CPNE5,0.148
TTCAAATCCTTGAAGCACCGGC,sensor-assay potency score (higher = more potent),CRB1,0.589
TGGACGCAGGTTGCCATCGGAG,sensor-assay potency score (higher = more potent),CRB3,-1.88
TTATATTGTCAATAGCTCTGTC,sensor-assay potency score (higher = more potent),CRB1,0.532
ATAGCAGTGATGGCTTCTGGAC,sensor-assay potency score (higher = more potent),CRB3,-1.45
TGCTCCTCGCTACTGGGCCGGT,sensor-assay potency score (higher = more potent),CRB3,-1.75
TTCTCATTTGCAGAAGTGGTCT,sensor-assay potency score (higher = more potent),CRB3,-0.965
TTACATCTTGGATACAGCCTTT,sensor-assay potency score (higher = more potent),CRB1,-0.193
ATGAAGGCAAAACAGTGCTATT,sensor-assay potency score (higher = more potent),CRB3,-1.64
TTGGTCTGCGCCATGTCCGAGA,sensor-assay potency score (higher = more potent),CPNE5,-1.04
TTGAGGTCGATCTCACACTGGG,sensor-assay potency score (higher = more potent),CRB1,-0.294
TATTATTACATTTGCATCCCTT,sensor-assay potency score (higher = more potent),CRB1,-0.226
TAACTGGTGGTGAACTCCCCAA,sensor-assay potency score (higher = more potent),CPNE5,-0.885
TTTGAGAAATTGCTCTTCCTGA,sensor-assay potency score (higher = more potent),CRB1,-0.258
TTTATATTGTCAATAGCTCTGT,sensor-assay potency score (higher = more potent),CRB1,0.0403
TATTCTCATTTGCAGAAGTGGT,sensor-assay potency score (higher = more potent),CRB3,-1.61
TAGATCAAAACGGAGGTTCTGC,sensor-assay potency score (higher = more potent),CPNE5,-0.116
TAATCCACAATGAACTTGCGCA,sensor-assay potency score (higher = more potent),CPNE5,-0.151
TGTCTGAACAAGAACAATCATT,sensor-assay potency score (higher = more potent),CRB1,-1.04
TTGCCATCGGAGCTGGAGCTGG,sensor-assay potency score (higher = more potent),CRB3,-1.68
TTTAAAAACAAGTAGATCCTAC,sensor-assay potency score (higher = more potent),CREB5,0.376
TTAGCTGCTCACACTGACCCTG,sensor-assay potency score (higher = more potent),CRTAM,-0.252
TATTGATGAAGTCTGACCGATA,sensor-assay potency score (higher = more potent),CSGALNACT1,-0.823
TAATTCAGTTACTTCCACCTGG,sensor-assay potency score (higher = more potent),CSGALNACT1,0.629
TACTCGGGCACCTAGAAGCCAC,sensor-assay potency score (higher = more potent),CSH1,-1.13
TATCCGTAGTGCTTGTCCTGTT,sensor-assay potency score (higher = more potent),CTSB,-0.438
TTGGCAACCAGCCAGTAGGGTG,sensor-assay potency score (higher = more potent),CTSB,-1.27
TTCCACAGTGATCCTGTCCTCT,sensor-assay potency score (higher = more potent),CTSB,-0.145
TTGTAGAGCAGGAAGTCCGAAT,sensor-assay potency score (higher = more potent),CTSB,-0.653
TGTATTATCGTGTCCGAGCAAG,sensor-assay potency score (higher = more potent),CTNNBL1,-1.35
TTGTAGGTCGGGCTGTAGCCAG,sensor-assay potency score (higher = more potent),CTSB,-1.22
TTTTCTTGTCCAGAAGTTCCAA,sensor-assay potency score (higher = more potent),CTSB,-0.152
TTCTCCATACCCAACAGCCAGT,sensor-assay potency score (higher = more potent),CTSH,-1.28
TTTGTTGACATAGTTGACCAGC,sensor-assay potency score (higher = more potent),CTSB,-0.0911
TTACGGTGCTTAGACATCCATG,sensor-assay potency score (higher = more potent),CTSH,-1.04
TTTCTTGTCCAGAAGTTCCAAG,sensor-assay potency score (higher = more potent),CTSB,-1.12
TTGTCCTGTTTGTAGGTCGGGC,sensor-assay potency score (higher = more potent),CTSB,-0.855
ATCTGTATTATCGTGTCCGAGC,sensor-assay potency score (higher = more potent),CTNNBL1,-1.22
TGACGTGTTGGTACACTCCTGA,sensor-assay potency score (higher = more potent),CTSB,0.569
TCGGTAAACATAACTCTCTGGG,sensor-assay potency score (higher = more potent),CTSB,-0.352
TCACAGATCTTGCTACACTTGG,sensor-assay potency score (higher = more potent),CTSB,-0.121
TATATGTGGAAAGTAGCCCTTC,sensor-assay potency score (higher = more potent),CTSH,0.309
TTCTGATTCGATTCCACAGTGA,sensor-assay potency score (higher = more potent),CTSB,-0.73
TAACTTGACAGGGTGAAGCTGT,sensor-assay potency score (higher = more potent),CTSB,-0.16
TTTTTTTGTCATCATCCGCTTC,sensor-assay potency score (higher = more potent),CTNNBL1,-0.298
TTCTATACATCATGAAGTCCTG,sensor-assay potency score (higher = more potent),CTSH,-0.782
TTGGTGTGGATGCAGATCCGGT,sensor-assay potency score (higher = more potent),CTSB,-1.05
TTCTATTAAAGAATCATGCTGA,sensor-assay potency score (higher = more potent),CTSB,0.656
